Columns and labels:
Test in all cases: log2 ratio of Biotin-Ahx-Ub-VS probe labelling (fragment/DMSO); higher = less target engagement (more negative = stronger competition), active = hit call of the paper (q ≤ 0.05, log2 ratio ≤ -1)
Conditions in all cases: compound concentration: 200 uM; treatment time: 3 h
USP34 = USP34 (UniProt Q70CQ2)
In short: (§1)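 Labelling with Biotin-Ahx-Ub-VS (0.5 µM final, 1 h) followed a 3 h triplicate treatment of HEK293T lysate (495 µg per sample, Tris/CHAPS/IGEPAL buffer with protease inhibitors) with fragment at 200 µM or vehicle. Labelled DUBs were NeutrAvidin-enriched, digested with LysC and trypsin, and run by diaPASEF LC-MS/MS. The values, average log2 fragment/vehicle ratios by unpaired t-test, come from global-median-normalised Spectronaut label-free quantities. Proteins with ≥2 unique peptides were used.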

USP36 = target: T1, USP36 (UniProt Q9P275)
T1 sequence (whole entry): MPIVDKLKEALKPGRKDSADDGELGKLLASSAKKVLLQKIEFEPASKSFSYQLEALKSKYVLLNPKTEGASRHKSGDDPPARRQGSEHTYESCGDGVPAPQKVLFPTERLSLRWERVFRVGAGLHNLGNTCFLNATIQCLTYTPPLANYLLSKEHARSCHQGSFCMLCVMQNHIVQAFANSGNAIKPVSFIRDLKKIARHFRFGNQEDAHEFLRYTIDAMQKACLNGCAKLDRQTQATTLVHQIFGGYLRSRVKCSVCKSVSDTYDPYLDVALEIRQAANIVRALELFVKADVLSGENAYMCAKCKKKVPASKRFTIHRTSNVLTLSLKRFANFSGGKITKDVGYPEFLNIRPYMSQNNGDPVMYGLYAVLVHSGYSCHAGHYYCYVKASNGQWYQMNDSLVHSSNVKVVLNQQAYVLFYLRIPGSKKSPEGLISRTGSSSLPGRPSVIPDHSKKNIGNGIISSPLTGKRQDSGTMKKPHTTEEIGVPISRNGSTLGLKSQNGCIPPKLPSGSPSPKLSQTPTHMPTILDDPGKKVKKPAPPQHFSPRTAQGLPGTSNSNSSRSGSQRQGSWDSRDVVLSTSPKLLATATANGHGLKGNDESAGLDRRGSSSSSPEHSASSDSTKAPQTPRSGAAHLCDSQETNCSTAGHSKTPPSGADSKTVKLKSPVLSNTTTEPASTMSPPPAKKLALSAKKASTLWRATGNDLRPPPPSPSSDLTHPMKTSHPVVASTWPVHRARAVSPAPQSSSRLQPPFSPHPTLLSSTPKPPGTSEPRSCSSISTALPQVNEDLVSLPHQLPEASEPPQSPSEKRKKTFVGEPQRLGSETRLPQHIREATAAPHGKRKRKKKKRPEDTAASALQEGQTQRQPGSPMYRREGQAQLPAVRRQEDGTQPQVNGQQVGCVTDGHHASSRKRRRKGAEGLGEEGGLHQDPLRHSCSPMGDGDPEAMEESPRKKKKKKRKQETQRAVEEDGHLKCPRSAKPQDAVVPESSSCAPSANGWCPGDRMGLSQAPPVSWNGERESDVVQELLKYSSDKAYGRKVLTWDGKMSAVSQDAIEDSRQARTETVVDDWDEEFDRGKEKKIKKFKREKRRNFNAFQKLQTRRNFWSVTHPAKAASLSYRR
In short: as §1

USP38 = target: T2, USP38 (UniProt Q8NB14)
T2 sequence (whole entry): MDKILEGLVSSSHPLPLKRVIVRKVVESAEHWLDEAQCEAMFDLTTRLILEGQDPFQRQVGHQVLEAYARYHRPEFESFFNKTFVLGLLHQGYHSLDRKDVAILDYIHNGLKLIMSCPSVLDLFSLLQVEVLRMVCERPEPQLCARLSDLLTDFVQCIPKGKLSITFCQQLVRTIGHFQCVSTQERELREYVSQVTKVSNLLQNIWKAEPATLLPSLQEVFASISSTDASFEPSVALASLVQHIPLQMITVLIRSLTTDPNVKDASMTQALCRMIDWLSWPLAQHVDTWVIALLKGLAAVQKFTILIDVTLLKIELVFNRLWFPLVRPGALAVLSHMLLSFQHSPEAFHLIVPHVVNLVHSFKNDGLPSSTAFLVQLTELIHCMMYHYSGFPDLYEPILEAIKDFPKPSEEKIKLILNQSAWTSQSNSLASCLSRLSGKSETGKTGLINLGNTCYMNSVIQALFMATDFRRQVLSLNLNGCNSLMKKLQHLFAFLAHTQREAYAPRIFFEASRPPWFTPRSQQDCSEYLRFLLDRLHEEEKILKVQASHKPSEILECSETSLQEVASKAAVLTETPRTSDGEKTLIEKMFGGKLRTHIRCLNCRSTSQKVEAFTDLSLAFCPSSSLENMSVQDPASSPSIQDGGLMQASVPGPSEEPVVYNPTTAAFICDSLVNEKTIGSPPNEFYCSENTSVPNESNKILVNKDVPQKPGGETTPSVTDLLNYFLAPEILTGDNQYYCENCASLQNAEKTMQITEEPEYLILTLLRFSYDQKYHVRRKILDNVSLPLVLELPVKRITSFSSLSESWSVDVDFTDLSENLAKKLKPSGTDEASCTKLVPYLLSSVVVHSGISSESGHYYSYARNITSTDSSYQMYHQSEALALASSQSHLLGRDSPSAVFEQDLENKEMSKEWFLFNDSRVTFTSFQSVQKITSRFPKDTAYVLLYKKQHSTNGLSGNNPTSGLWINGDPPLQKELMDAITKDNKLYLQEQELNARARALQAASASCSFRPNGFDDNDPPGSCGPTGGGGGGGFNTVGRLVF
In short: as §1

USP39 = target: T3, USP39 (UniProt Q53GS9)
T3 sequence (whole entry): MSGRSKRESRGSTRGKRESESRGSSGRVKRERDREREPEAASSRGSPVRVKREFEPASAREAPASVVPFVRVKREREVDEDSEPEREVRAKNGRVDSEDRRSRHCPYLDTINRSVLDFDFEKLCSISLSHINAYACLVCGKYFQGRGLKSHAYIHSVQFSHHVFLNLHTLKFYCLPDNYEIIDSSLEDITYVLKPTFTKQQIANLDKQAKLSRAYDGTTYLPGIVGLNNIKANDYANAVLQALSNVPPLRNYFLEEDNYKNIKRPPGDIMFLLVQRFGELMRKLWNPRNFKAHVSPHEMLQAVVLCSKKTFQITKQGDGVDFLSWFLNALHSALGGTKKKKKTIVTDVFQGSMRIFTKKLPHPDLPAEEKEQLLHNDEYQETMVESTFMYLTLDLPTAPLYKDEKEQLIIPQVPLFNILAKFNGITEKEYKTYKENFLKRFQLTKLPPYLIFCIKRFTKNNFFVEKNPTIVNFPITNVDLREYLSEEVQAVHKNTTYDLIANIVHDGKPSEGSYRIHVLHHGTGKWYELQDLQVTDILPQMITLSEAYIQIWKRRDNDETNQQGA
In short: as §1

USP4 = target: T4, USP4 (UniProt Q13107)
T4 sequence (whole entry): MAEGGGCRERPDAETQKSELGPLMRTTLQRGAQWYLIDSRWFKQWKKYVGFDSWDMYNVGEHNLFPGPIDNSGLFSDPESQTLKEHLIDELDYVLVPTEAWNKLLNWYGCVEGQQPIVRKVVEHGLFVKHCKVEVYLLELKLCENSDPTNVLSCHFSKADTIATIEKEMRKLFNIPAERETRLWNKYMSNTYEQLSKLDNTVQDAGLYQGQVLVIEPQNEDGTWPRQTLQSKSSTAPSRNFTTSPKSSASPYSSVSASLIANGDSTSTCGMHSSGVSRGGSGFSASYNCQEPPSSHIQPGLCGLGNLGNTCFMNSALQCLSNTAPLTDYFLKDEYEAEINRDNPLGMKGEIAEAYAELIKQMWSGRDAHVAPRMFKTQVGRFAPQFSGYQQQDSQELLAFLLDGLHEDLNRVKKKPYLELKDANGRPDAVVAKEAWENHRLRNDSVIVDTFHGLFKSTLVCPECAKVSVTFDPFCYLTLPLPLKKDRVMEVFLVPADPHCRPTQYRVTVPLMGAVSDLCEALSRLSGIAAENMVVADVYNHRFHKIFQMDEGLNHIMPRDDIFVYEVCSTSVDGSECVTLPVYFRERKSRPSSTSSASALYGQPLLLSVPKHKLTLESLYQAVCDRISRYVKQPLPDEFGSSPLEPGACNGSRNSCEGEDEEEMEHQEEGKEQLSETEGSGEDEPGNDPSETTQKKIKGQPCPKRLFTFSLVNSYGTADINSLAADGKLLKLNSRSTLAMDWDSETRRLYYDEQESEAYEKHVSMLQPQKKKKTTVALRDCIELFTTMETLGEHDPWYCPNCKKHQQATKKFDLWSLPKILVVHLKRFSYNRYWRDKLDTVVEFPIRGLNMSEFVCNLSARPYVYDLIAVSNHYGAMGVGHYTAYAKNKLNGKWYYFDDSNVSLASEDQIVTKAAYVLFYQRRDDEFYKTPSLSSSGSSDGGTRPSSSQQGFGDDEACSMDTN
In short: as §1

Measured: log2 ratio of Biotin-Ahx-Ub-VS probe labelling

USP34, sequence (Q70CQ2 whole entry, the tested form may be a part): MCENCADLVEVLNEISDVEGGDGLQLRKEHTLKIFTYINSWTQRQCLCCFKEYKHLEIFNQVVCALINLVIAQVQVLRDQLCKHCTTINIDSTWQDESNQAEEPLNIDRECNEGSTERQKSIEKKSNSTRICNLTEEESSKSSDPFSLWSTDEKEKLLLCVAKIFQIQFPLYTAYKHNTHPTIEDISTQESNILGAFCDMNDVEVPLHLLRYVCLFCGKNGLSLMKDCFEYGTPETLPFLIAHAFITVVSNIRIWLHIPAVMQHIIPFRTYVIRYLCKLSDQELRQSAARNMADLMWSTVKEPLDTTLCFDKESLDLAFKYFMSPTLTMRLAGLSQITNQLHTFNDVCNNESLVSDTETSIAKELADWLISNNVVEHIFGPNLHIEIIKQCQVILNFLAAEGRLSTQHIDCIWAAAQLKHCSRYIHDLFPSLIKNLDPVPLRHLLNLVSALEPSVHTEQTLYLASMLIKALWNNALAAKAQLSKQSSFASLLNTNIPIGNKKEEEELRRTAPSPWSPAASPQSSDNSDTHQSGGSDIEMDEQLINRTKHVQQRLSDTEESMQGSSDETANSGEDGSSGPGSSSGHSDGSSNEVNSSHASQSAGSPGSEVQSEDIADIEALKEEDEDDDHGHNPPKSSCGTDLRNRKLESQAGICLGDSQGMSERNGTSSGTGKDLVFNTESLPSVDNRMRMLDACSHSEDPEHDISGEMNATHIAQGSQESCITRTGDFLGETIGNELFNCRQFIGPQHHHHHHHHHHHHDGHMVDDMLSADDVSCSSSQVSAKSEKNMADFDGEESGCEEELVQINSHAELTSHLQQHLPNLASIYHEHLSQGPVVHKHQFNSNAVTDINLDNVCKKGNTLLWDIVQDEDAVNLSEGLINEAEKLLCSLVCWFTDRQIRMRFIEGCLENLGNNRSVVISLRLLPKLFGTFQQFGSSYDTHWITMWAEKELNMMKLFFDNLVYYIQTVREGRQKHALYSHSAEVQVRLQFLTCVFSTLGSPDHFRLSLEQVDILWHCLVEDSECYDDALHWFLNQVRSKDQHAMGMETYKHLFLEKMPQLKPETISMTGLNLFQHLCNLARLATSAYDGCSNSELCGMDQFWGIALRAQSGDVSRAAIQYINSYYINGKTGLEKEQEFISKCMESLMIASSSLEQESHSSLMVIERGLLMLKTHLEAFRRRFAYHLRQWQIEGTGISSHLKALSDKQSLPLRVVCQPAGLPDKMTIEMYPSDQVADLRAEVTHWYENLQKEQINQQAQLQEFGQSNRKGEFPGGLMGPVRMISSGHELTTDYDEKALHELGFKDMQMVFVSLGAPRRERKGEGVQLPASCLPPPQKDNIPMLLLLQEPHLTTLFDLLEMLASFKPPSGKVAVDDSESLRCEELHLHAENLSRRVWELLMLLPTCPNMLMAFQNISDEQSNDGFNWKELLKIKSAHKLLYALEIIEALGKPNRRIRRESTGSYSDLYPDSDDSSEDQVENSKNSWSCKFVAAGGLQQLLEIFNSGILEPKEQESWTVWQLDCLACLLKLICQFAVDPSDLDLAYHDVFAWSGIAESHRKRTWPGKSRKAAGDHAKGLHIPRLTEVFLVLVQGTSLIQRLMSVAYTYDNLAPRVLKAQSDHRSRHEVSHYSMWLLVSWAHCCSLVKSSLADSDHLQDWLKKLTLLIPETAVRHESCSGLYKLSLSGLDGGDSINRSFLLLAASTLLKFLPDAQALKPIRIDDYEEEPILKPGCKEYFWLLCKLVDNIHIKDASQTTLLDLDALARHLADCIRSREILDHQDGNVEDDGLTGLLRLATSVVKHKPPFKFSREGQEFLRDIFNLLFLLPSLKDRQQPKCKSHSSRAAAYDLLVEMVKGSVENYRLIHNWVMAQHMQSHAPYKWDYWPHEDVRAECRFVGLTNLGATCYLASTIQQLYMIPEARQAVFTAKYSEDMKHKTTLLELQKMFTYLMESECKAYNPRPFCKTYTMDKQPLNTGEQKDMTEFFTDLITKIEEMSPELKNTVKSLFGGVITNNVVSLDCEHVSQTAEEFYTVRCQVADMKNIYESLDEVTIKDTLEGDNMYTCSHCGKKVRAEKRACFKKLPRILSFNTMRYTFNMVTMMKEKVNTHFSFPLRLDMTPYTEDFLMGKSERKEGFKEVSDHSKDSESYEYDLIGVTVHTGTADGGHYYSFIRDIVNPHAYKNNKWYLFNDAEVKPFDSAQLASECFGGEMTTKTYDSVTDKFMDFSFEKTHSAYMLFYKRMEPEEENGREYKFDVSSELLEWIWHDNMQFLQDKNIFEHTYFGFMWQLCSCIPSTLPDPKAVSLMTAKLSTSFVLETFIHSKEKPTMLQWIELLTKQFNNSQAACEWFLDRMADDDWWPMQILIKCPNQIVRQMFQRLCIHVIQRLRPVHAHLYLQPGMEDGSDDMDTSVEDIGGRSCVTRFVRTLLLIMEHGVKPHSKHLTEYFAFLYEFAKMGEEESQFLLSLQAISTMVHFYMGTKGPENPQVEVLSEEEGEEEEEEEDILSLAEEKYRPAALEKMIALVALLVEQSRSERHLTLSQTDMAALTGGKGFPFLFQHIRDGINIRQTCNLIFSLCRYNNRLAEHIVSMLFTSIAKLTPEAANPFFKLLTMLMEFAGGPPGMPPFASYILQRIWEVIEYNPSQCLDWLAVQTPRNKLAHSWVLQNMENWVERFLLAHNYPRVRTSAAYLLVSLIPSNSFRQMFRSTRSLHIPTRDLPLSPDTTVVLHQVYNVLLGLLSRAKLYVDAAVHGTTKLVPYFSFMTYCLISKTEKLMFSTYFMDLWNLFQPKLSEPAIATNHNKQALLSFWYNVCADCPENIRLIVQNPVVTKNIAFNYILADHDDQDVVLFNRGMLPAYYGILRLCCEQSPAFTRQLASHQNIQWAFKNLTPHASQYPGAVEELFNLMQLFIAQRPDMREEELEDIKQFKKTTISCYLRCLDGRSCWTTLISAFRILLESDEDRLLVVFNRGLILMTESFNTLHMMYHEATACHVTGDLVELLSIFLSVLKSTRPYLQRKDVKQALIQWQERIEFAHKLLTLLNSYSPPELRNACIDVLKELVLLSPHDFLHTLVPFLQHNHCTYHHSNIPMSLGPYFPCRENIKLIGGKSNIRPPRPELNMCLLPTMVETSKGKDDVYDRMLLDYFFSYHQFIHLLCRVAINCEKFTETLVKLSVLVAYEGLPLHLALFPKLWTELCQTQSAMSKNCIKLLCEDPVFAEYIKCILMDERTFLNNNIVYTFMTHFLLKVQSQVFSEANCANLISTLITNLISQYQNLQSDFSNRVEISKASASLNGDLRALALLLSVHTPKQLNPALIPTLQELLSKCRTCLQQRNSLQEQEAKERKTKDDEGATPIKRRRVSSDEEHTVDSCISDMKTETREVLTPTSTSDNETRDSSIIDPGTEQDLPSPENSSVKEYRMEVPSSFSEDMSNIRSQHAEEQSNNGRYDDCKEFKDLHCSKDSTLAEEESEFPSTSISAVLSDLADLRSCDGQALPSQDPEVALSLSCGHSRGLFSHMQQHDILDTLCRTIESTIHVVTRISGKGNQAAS

CC(=O)C1CCCCN1C(=O)CCl (stereo not given)
inactive: USP34 -0.216 | USP36 -0.0205 | USP38 -0.0979 | USP39 -0.37 | USP4 -0.0834
